Experimental data taken from PubChem BioAssay (NCI).
About 79,000 compounds went through this panel and 15% of them were active in at least one assay; those are over-represented in the sample as a whole. Rule as the data show it: active = growth inhibition above about 70%; inactive = the rest.

What was measured:
[1] = NCI Yeast Anticancer Drug Screen. Data for the rad50 strain (AID 155);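 also: 0% = growth of vehicle-only cultures of the same strain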; details: S. cerevisiae rad50 strain growth inhibition; at 50.0 µM; stronger effect = higher value
Summary of the method: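 Compounds were tested on a yeast strain with an engineered DNA damage repair alteration; the reported value is growth inhibition normalised to vehicle treatment.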

[2] = NCI Yeast Anticancer Drug Screen. Data for the mec2-1 strain (AID 157); details: S. cerevisiae mec2-1 strain, at 50.0 µM, stronger effect = higher value
Summary of the method: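 Growth inhibition is read against vehicle-treated controls after compound exposure of the mec2-1 yeast strain, which is defective in DNA damage repair or cell cycle control.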

[3] = NCI Yeast Anticancer Drug Screen. Data for the sgs1 mgt1 strain (AID 161);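 also: 0% = growth of cultures given vehicle only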; details: S. cerevisiae sgs1 mgt1 strain, at 50.0 µM, stronger effect = higher value
Summary of the method: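 Percent growth inhibition was derived by comparing compound-exposed mutant yeast with vehicle-exposed cultures. The strain carries alterations in DNA damage repair.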

[4] = NCI Yeast Anticancer Drug Screen. Data for the cln2 rad14 strain (AID 165);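 also: 0% = growth equal to vehicle treated cultures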; details: S. cerevisiae cln2 rad14 strain, at 50.0 µM, stronger effect = higher value
Summary of the method: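 Growth inhibition, relative to vehicle-treated controls, is the read-out. The test organism is a yeast strain with defined genetic alterations, cln2 rad14.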

[5] = NCI Yeast Anticancer Drug Screen. Data for the bub3 strain (AID 167); details: S. cerevisiae bub3 mutant strain, at 50.0 µM, stronger effect = higher value
Summary of the method: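 Growth of a checkpoint-deficient yeast mutant is measured after compound exposure. Values represent inhibition relative to vehicle.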

[6] = NCI Yeast Anticancer Drug Screen. Data for the mlh1 rad18 strain (AID 175); details: S. cerevisiae mlh1 rad18 strain growth inhibition; at 50.0 µM; stronger effect = higher value
Summary of the method: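 Cells of a genetically altered yeast strain, deficient in DNA damage repair, were treated with compound. Their growth was then compared with that of vehicle-treated cultures to give inhibition.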

Measured: growth inhibition

CCOC(=O)C(Cl)(Cl)C(Cl)(OCC)C(=O)OCC (configuration not stated)
inactive: [1] 16.1% | [2] 26.1% | [3] 26.8% | [4] -24.4% | [5] 34.5% | [6] 22.2%

CC[O-].CC[O-].COc1ccc(C(=O)[CH-]C(C)=O)cc1OC.COc1ccc(C(=O)[CH-]C(C)=O)cc1OC.[Ti+4]
inactive: [1] -17.4% | [2] 18.5% | [3] -2.7% | [4] 9.85% | [5] 29.9% | [6] -10.3%

O=C1NC=NC1c1ccccc1 (configuration not stated)
inactive: [1] -2.25% | [2] -10.4% | [3] -9.9% | [4] -24.8% | [5] -3.65% | [6] -11.5%

O=C(/C=C/c1ccc(O)cc1)OC[C@@H](O)COC1OC(CO)C(O)C(O)C1O (some centres not stated)
inactive: [1] -5.8% | [2] -5.05% | [3] -4.35% | [4] 6.8% | [5] 8.2% | [6] -3.65%

C(=C\c1csnn1)/c1cccnc1
inactive: [1] 29.9% | [2] -1.95% | [3] 2.05% | [4] 6.35% | [5] 9.3% | [6] 5.75%

CN(c1ccccc1)c1nc(Cl)c(Cl)c(Cl)n1
inactive: [1] -0.2% | [2] -11.5% | [3] 6.55% | [4] -39.9% | [5] 2.45% | [6] -3.5%

CN(C=O)c1c(F)cc(C(=O)O)cc1F
inactive: [1] 3.05% | [2] 4.1% | [3] -3.3% | [4] 4.1% | [5] -6.65% | [6] 8.15%

CCOC(=O)C1=C(NC(C)=O)Sc2ccccc2C1
inactive: [1] 27.9% | [2] 6.6% | [3] 1.8% | [4] -19.3% | [5] 2.45% | [6] 25%

CCCCOc1ccc(C(=O)C(C(c2ccccc2)N2CCOCC2)N2CCOCC2)cc1 (configuration not stated)
inactive: [1] -7.8% | [2] -4.85% | [3] -9.4% | [4] -6.8% | [5] -12.2% | [6] 9.2%

ClCCCCCCCCCCl
inactive: [1] 28.6% | [2] -17.4% | [3] -12.7% | [4] -9% | [5] -13.2% | [6] 2.15%

COc1ccc(OC)c2c1ccc1c(C)c3ccccc3c(C)c12
inactive: [1] 12.2% | [2] -1.1% | [3] 14.2% | [4] 6.8% | [5] 34.1% | [6] 26.2%

Cn1c(Cl)c(C=O)c(=O)n(C)c1=O
inactive: [1] 17.8% | [2] -4.7% | [3] -5.95% | [4] -0.45% | [5] 7% | [6] -2.55%

Cc1c(C)n(C)c(=S)n(C)c1=S
inactive: [1] 4.95% | [2] 4.15% | [3] 5.8% | [4] 31.6% | [5] 1.85% | [6] 8.65%

CC(=O)Nc1ccc(C(=O)NN2C(=O)C(Cl)C2c2ccc([N+](=O)[O-])cc2)cc1 (configuration not stated)
inactive: [1] -0.05% | [2] 19.6% | [3] -2.05% | [4] 1.45% | [5] -24.4% | [6] 8.3%

CC(C)(C)C1CCC2c3c([nH]c4ccccc34)C3C(=O)N(c4cc(Cl)ccc4Cl)C(=O)C3C2C1 (configuration not stated)
inactive: [1] 18% | [2] 0.75% | [3] -4.05% | [4] 5.4% | [5] 6.3% | [6] 0.9%

O=C1OC(C(O)C(O)C(O)CO)C(O)C1O (configuration not stated)
inactive: [1] -9.65% | [2] -29.9% | [3] -11.7% | [4] -40.2% | [5] 28.3% | [6] 4.65%

COc1cc2c(cc1OC)C1(c3ccccc3)ON=C(c3ccccc3)N1CS2 (configuration not stated)
inactive: [1] -14.1% | [2] -12.4% | [3] 8.95% | [4] -32.4% | [5] -7.05% | [6] -11.1%

O=C1CNC(=O)N1CCCl
inactive: [1] 19.7% | [2] -4.7% | [3] -7.65% | [4] 6.3% | [5] 6.15% | [6] -6.7%

CC12CC3(C)CC(C)(C1)CC(C(NC(C)(C)C)C(=O)O)(C2)C3 (configuration not stated)
inactive: [1] 16.8% | [2] 20.1% | [3] 11.9% | [4] 5.7% | [5] 18.9% | [6] 21.2%

Cc1ccc(S(=O)(=O)OCOS(=O)(=O)c2ccc(C)cc2)cc1
inactive: [1] 23.1% | [2] 22.2% | [3] 4.95% | [4] 3.15% | [5] -34.4% | [6] -25.2%

Clc1ccc2nc(/C=C/c3ccccc3)ccc2c1
inactive: [1] -10.7% | [2] -4.2% | [3] -9.4% | [4] 3.35% | [5] 6.9% | [6] -15.7%

CCCCCCC(C)OC(C)=O (configuration not stated)
inactive: [1] -15.6% | [2] -44.5% | [3] -2.55% | [4] -20% | [5] -3.5% | [6] -13.8%

NC(CSCC(=O)O)C(=O)O (configuration not stated)
inactive: [1] -19.8% | [2] -3.85% | [3] 1.15% | [4] -20.6% | [5] 16.1% | [6] -5.9%

CCOC(=O)[C@]1(Br)CC[C@]1(Br)C(=O)OCC
inactive: [1] 16.2% | [2] -12.7% | [3] -4.95% | [4] 10% | [5] -29.1% | [6] -62.8%

O=C(NCCCCCCNC(=O)NCc1ccco1)NCc1ccco1
inactive: [1] -22.7% | [2] -28.2% | [3] -28.1% | [4] -15.7% | [5] 0.05% | [6] -19.9%

COc1ccc2c(O)c(Oc3ccc(Cl)cc3)c(=O)oc2c1
inactive: [1] -4.2% | [2] -1.1% | [3] -1.45% | [4] 2.6% | [5] 7.95% | [6] 22.4%

Cc1ccc(-c2cc(=O)c3cc(C)c(C)c(C(=O)O)c3o2)cc1C
inactive: [1] 11.6% | [2] 20.6% | [3] 30.5% | [4] 23.5% | [5] 6.25% | [6] 20.7%

CCOC(=O)c1ccc2c(c1)C(C)(SC)C(=O)N2 (configuration not stated)
inactive: [1] -12.7% | [2] 0.7% | [3] -2.85% | [4] 4.65% | [5] -6.55% | [6] -1.35%

COC(=O)CC1C(OC)OC23CCC1C2(C)CCC1C3CCC2CC(OC(C)=O)CCC21C (configuration not stated)
inactive: [1] 28.1% | [2] 3% | [3] 13.8% | [4] -30.2% | [5] -1.7% | [6] 8.5%

O=C(O)c1nc2nc(Cl)c(Cl)nc2[nH]1
inactive: [1] -22.7% | [2] -30.4% | [3] -19.7% | [4] 21.9% | [5] -37.8% | [6] 9.4%

COc1ccc(COCc2ccc(OC)cc2)cc1
inactive: [1] 4.55% | [2] -10.6% | [3] 8.7% | [4] -66.5% | [5] 13.8% | [6] 12.7%

Nc1ccn(C2OC(CCl)C(O)C2O)c(=O)n1 (configuration not stated)
inactive: [1] 17.2% | [2] 3.2% | [3] -4.15% | [4] 4.1% | [5] -39.9% | [6] -36.1%

Cc1cccc(CC(N)C(=O)O)c1 (configuration not stated)
inactive: [1] -5.15% | [2] 5.1% | [3] -6.95% | [4] -3.3% | [5] 4% | [6] -9.8%

CCOC(=O)NC(C(F)(F)F)(C(F)(F)F)P(=O)(OC(C)C)OC(C)C
inactive: [1] -23% | [2] -11.6% | [3] -12.4% | [4] 31.1% | [5] 3.65% | [6] 1.65%

CO/C(=N\N=C\c1cc(OC)ccc1OC)c1ccncc1
inactive: [1] 0.6% | [2] -13.2% | [3] -23.6% | [4] 10.7% | [5] -38.8% | [6] -11.2%

CC1=CC(=O)/C(=C/n2c(=S)sc3ccccc32)C(=O)O1
inactive: [1] -27.4% | [2] 7.1% | [3] 27.9% | [4] 23% | [5] -29.9% | [6] 14.6%

C(=N\c1nc2ccccc2s1)/c1cccs1
inactive: [1] -15.7% | [2] -34% | [3] -14.8% | [4] -5.95% | [5] 3.45% | [6] -19.4%

CC(C)(C)OC(=O)N/N=C\c1ccnc2ccccc12
inactive: [1] -8.1% | [2] -8.75% | [3] 3.2% | [4] -15.7% | [5] -6.5% | [6] -1.95%

COC(=O)c1ccccc1C1CN=NC12Cc1c(C)ccc(C)c1C2=O (configuration not stated)
inactive: [1] 9.5% | [2] 7% | [3] 16.9% | [4] 14.2% | [5] 3.55% | [6] 29.9%

COCCCNC(=O)c1nc2ccccc2c(=O)n1NC(=O)Cc1ccccc1
inactive: [1] -14.1% | [2] -19.8% | [3] 7% | [4] 4.35% | [5] 0.3% | [6] -7.75%

CCCOC(=O)/C(C)=C\c1ccccc1
inactive: [1] 21% | [2] 15.9% | [3] 17.6% | [4] 15.3% | [5] -0.6% | [6] 16.9%

CSC1=Nc2cccnc2Nc2cscc21
inactive: [1] -9.25% | [2] -6% | [3] 22.1% | [4] 9.65% | [5] -3.8% | [6] 25.1%
